Test results as given in PubChem BioAssay (EPA / NIEHS).
Records with an inconclusive call do not appear. Calls of active or inactive are those of the source. The calls were made as follows, unless noted: active = hit-call score of the fitted dose curve at least 0.9, where 1 is the maximum; inactive = score below 0.9.

What was measured:
[1] = BSK_3C_VCAM1: BioMAP Diversity Plus: 3C Assay for Vascular cell adhesion molecule 1 (VCAM1) Biomarker Activity (AID 2282999); details: BioMAP 3C HUVEC, VCAM1 ELISA, cytokine-stimulated; actives raise or lower the signal
Procedure, shortened: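 Human umbilical vein endothelial cells were dosed with compound for 24 h, after which cell-surface VCAM-1 was quantified by ELISA. Bidirectional curve fitting used DMSO as negative control and activity baseline.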

[2] = BSK_4H_Eotaxin3: BioMAP Diversity Plus: 4H Assay for Eotaxin 3 Biomarker Activity (AID 2283000); details: primary human endothelial cells (HUVEC); actives raise or lower the signal
Procedure, shortened: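 Human umbilical vein endothelial cells (BSK_4H system) dosed with test chemical; Eotaxin-3 (CCL26) measured by ELISA 24 h after dosing. Bidirectional curve fitting relative to DMSO negative control as baseline.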

[3] = read-out: Intercellular Adhesion Molecule 1 (ICAM1), ICAM1 (gene 3383); assay: BSK_3C_ICAM1: BioMAP Diversity Plus: 3C Assay for Intercellular Adhesion Molecule 1 (ICAM1) Biomarker Activity (AID 2283003); details: primary human endothelial cells (HUVEC); actives raise or lower the signal
Procedure, shortened: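 HUVEC primary cells stimulated under 3C conditions; ICAM1 measured by ELISA 24 h after compound dosing. Curves fitted bidirectionally against the DMSO baseline. Overt cytotoxicity checked by SRB staining of parallel cultures.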

[4] = target: human Retinoic Acid Receptor beta (RARb), RARB (gene 5915) (UniProt P10826); assay: ATG_RARb_TRANS: Attagene TRANS-FACTORIAL HepG2 Assay for human Retinoic Acid Receptor beta (AID 2283004; active = hit-call score of the fitted dose curve at least 0.9, where 1 is the maximum)
Procedure, shortened: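 Induction of reporter mRNA from a chimeric RARb-Gal4 construct was measured by RT-PCR, FAM labelling, HpaI digestion and capillary electrophoresis. Measurements followed 24 h compound treatment of transiently transfected human HepG2 liver cells, with DMSO as baseline.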

[5] = target: Retinoic acid receptor alpha (Homo sapiens) (UniProt P10276); assay: ATG_RARa_TRANS: Attagene TRANS-FACTORIAL HepG2 Assay for human Retinoic Acid Receptor alpha (RARa) (AID 2283005; active = hit-call score of the fitted dose curve at least 0.9, where 1 is the maximum)
Procedure, shortened: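 HepG2 cells transiently transfected with multiple reporter units expressing chimeric RARα-GAL4 fusion, with GAL4-UAS-driven reporters. After 24 h compound exposure, reporter mRNA induction quantified by RT-PCR and capillary electrophoresis with fluorescent labeling; gain-of-signal fitted relative to DMSO control.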

[6] = BSK_3C_Proliferation: Cell Proliferation Assessment in the BioMAP Diversity Plus: 3C Assay (AID 2283006); details: primary human endothelial cells (HUVEC);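 as to AC50: potency may reflect either rise or fall in cell number versus DMSO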
Procedure, shortened: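 Subconfluent HUVEC (3C system) cultured with chemical; relative cell number read at 48 h by sulforhodamine B total-protein staining (0.1% SRB after 10% TCA fixation, 560 nm). Bidirectional fit relative to DMSO.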

[7] = target: Peroxisome proliferator-activated receptor gamma (Homo sapiens) (UniProt P37231); assay: ATG_PPARg_TRANS: Attagene TRANS-FACTORIAL HepG2 Assay for human Peroxisome Proliferator-activated Receptor-gamma (PPARg) (AID 2283007; active = hit-call score of the fitted dose curve at least 0.9, where 1 is the maximum)
Procedure, shortened: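 Liver-derived HepG2 cells expressing an exogenous NR-Gal4 chimera alongside GAL4-UAS reporter genes; 24 h exposure. Fluorescence of reporter RT-PCR products, separated by capillary electrophoresis, gives mRNA induction relative to DMSO.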

[8] = target: Nuclear receptor subfamily 1 group I member 2 (Homo sapiens) (UniProt O75469); assay: ATG_PXR_TRANS: Attagene TRANS-FACTORIAL HepG2 Assay for human Pregnane X Receptor (PXR) (AID 2283008; active = hit-call score of the fitted dose curve at least 0.9, where 1 is the maximum)
Procedure, shortened: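 Read-out is fluorescence of labelled reporter cDNA fragments separated by capillary electrophoresis after RT-PCR and HpaI digestion. Source: HepG2 cells carrying PXR-GAL4/UAS reporter constructs, treated 24 h; activity fitted upward relative to DMSO.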

[9] = target: human Retinoic Acid Receptor gamma (RARg), RARG (gene 5916) (UniProt P13631); assay: ATG_RARg_TRANS: Attagene TRANS-FACTORIAL HepG2 Assay for human Retinoic Acid Receptor gamma (RARg) (AID 2283009; active = hit-call score of the fitted dose curve at least 0.9, where 1 is the maximum;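 as to AC50: AC50 is for reporter induction above DMSO meaning RARg activation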)
Procedure, shortened: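 HepG2 transiently transfected with GAL4-UAS reporter units and chimeric NR-Gal4 constructs; 24 h compound exposure. Reporter mRNA quantified by RT-PCR, FAM labeling, HpaI digestion and capillary electrophoresis; gain-of-signal versus DMSO.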

[10] = target: human RAR-related Orphan Receptor gamma (RORg), RORC (gene 6097) (UniProt P51449); assay: ATG_RORg_TRANS: Attagene TRANS-FACTORIAL HepG2 Assay for human RAR-related Orphan Receptor gamma (RORg) (AID 2283011; active = hit-call score of the fitted dose curve at least 0.9, where 1 is the maximum)
Procedure, shortened: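 Reporter transcripts from a transfected RORg-GAL4 chimera in HepG2 cells were quantified 24 h after dosing by RT-PCR, 6-FAM labelling, HpaI digestion and capillary electrophoresis; increases over DMSO baseline were fitted.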

[11] = target: Retinoic acid receptor RXR-alpha (Homo sapiens) (UniProt P19793); assay: ATG_RXRa_TRANS: Attagene TRANS-FACTORIAL HepG2 Assay for human Retinoid X Receptor alpha (RXRa) (AID 2283012; active = hit-call score of the fitted dose curve at least 0.9, where 1 is the maximum)
Procedure, shortened: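 HepG2 cells transiently transfected with GAL4-UAS reporter units and chimeric RXRa-Gal4 protein, treated 24 h. Reporter mRNA measured by RT-PCR, fluorescent labelling, HpaI digestion and capillary electrophoresis. Induction fitted against DMSO.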

[12] = target: human Retinoid X Receptor beta (RXRb), RXRB (gene 6257) (UniProt P28702); assay: ATG_RXRb_TRANS: Attagene TRANS-FACTORIAL HepG2 Assay for human Retinoid X Receptor beta (RXRb) (AID 2283013; active = hit-call score of the fitted dose curve at least 0.9, where 1 is the maximum)
Procedure, shortened: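 HepG2 cells were transiently transfected with multiplexed GAL4-UAS reporters and a chimeric RXRb-Gal4 construct, then exposed for 24 h. Reporter mRNA was quantified by RT-PCR, FAM labeling, HpaI digestion and capillary electrophoresis; gain of signal was scored against DMSO.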

[13] = target: human Thyroid Receptor alpha (THRa1), THRA (gene 7067) (UniProt P10827); assay: ATG_THRa1_TRANS: Attagene TRANS-FACTORIAL HepG2 Assay for human Thyroid Receptor alpha (THRa1) (AID 2283014; active = hit-call score of the fitted dose curve at least 0.9, where 1 is the maximum)
Procedure, shortened: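 Transcripts from GAL4-UAS-driven reporters, measured after 24 h compound exposure by RT-PCR plus capillary electrophoresis of 6-FAM-labeled fragments, were fitted for gain of signal relative to DMSO. Cells: transiently transfected HepG2 expressing NR-Gal4 chimeras.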

[14] = read-out: E-selectin (Homo sapiens) (UniProt P16581); assay: BSK_3C_Eselectin: BioMAP Diversity Plus: 3C Assay for Eselectin Biomarker Activity (AID 2283015); details: primary human endothelial cells (HUVEC); actives raise or lower the signal
Procedure, shortened: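 E-selectin ELISA readout, fitted bidirectionally relative to DMSO, taken 24 h post-dosing in HUVEC cultures of the 3C system. Overt cytotoxicity tracked with sulforhodamine B staining of parallel wells.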

[15] = read-out: Interleukin-1 alpha (IL1a), IL1A (gene 3552); assay: BSK_BE3C_IL1a: BioMAP Diversity Plus: BE3C Assay for Interleukin-1 alpha (IL1a) Biomarker Activity (AID 2283016); details: primary human bronchial epithelial cells; actives raise or lower the signal
Procedure, shortened: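 Human primary bronchial epithelial cells, 24 h chemical exposure; IL-1a quantified by ELISA, fitted bidirectionally against DMSO. Cytotoxicity assessed in parallel by SRB total-protein staining at the time of measurement.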

[16] = read-out: Monocyte Chemoattractant Protein-1 (MCP1), CCL2 (gene 6347); assay: BSK_3C_MCP1: BioMAP Diversity Plus: 3C Assay for Monocyte Chemoattractant Protein-1 (MCP1) Biomarker Activity (AID 2283017); details: primary human endothelial cells (HUVEC); actives raise or lower the signal
Procedure, shortened: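 MCP-1 was measured by ELISA 24 h after dosing in primary HUVEC 3C cultures and fitted in both directions relative to DMSO; cytotoxicity was checked by SRB total-protein staining in parallel wells.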

[17] = read-out: Monocyte Chemoattractant Protein-1 (MCP1), CCL2 (gene 6347); assay: BSK_4H_MCP1: BioMAP Diversity Plus: 4H Assay for Monocyte Chemoattractant Protein-1 (MCP1) Biomarker Activity (AID 2283018); details: primary human endothelial cells (HUVEC); actives raise or lower the signal
Procedure, shortened: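 Human umbilical vein endothelial cells (4H system) exposed to chemicals for 24 h in 96-well format. MCP-1 measured by ELISA; bidirectional fitting against DMSO, with SRB total-protein staining in parallel cultures for cytotoxicity.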

[18] = target: human Peroxisome Proliferator-activated Receptor alpha (PPARa), PPARA (gene 5465) (UniProt Q07869); assay: ATG_PPARa_TRANS: Attagene TRANS-FACTORIAL HepG2 Assay for human Peroxisome Proliferator-activated Receptor alpha (PPARa) (AID 2283001; active = hit-call score of the fitted dose curve at least 0.9, where 1 is the maximum)
Procedure, shortened: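 Gain-of-signal endpoint: reporter mRNA induction relative to DMSO, detected by fluorescent RT-PCR and capillary electrophoresis. HepG2 cells transiently carried GAL4-UAS-driven reporter units plus NR-Gal4 fusion; exposure lasted 24 h.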

[19] = target: human Peroxisome Proliferator-activated Receptor delta (PPARd), PPARD (gene 5467) (UniProt Q03181); assay: ATG_PPARd_TRANS: Attagene TRANS-FACTORIAL HepG2 Assay for human Peroxisome Proliferator-activated Receptor delta (PPARd) (AID 2283002; active = hit-call score of the fitted dose curve at least 0.9, where 1 is the maximum)
Procedure, shortened: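 HepG2 cells transiently transfected with multiplexed GAL4-UAS reporter units and exogenous chimeric NR-Gal4 proteins; 24 h compound exposure. Reporter mRNA measured by RT-PCR, 6-FAM labelling, HpaI digestion and capillary electrophoresis; gain of signal versus DMSO.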

Measured: AC50

Chain of Peroxisome proliferator-activated receptor gamma (Homo sapiens) (P37231 whole entry, looked up, the tested form may be a part): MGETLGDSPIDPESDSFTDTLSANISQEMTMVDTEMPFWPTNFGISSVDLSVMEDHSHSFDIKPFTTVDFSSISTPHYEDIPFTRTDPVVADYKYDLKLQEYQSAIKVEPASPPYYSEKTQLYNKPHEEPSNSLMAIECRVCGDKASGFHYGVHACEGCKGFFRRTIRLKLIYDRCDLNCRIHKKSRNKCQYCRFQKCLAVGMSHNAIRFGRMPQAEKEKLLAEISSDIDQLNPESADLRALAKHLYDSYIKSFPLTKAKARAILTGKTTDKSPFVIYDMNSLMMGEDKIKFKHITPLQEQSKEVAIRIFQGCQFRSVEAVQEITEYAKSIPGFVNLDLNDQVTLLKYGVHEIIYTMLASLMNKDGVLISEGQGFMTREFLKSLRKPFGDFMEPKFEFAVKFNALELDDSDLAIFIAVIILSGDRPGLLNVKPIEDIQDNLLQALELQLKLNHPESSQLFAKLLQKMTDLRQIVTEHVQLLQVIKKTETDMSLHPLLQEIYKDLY
Chain of Retinoic acid receptor RXR-alpha (Homo sapiens) (P19793 whole entry, looked up, the tested form may be a part): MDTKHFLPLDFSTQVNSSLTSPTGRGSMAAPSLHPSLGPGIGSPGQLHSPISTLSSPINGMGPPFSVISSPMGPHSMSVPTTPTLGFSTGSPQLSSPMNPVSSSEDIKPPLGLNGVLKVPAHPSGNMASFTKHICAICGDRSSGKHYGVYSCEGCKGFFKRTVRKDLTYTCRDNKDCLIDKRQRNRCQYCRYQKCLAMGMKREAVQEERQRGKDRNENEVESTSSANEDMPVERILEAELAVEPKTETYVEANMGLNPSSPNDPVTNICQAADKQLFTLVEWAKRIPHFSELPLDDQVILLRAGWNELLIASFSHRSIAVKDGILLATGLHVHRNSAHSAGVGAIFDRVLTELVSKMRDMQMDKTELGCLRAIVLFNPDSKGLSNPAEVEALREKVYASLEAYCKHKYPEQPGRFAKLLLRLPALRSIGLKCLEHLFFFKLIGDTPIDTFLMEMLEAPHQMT
Chain of human Retinoid X Receptor beta (RXRb), RXRB (gene 6257) (P28702 whole entry, looked up, the tested form may be a part): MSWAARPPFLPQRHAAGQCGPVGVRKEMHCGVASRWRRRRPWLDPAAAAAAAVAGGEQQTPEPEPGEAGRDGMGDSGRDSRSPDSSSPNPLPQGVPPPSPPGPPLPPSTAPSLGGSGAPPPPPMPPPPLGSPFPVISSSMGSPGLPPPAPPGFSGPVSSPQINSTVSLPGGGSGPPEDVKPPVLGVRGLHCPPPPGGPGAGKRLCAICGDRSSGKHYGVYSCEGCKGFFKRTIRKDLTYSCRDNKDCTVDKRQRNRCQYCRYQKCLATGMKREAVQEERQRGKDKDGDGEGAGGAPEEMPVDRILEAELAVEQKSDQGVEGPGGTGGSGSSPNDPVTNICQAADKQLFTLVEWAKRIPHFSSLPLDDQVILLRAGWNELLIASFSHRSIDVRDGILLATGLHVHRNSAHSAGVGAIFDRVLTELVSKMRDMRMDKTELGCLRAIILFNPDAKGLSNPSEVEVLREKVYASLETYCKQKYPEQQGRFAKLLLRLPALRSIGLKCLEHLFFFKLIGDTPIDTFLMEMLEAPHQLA
Chain of E-selectin (Homo sapiens) (P16581 whole entry, looked up): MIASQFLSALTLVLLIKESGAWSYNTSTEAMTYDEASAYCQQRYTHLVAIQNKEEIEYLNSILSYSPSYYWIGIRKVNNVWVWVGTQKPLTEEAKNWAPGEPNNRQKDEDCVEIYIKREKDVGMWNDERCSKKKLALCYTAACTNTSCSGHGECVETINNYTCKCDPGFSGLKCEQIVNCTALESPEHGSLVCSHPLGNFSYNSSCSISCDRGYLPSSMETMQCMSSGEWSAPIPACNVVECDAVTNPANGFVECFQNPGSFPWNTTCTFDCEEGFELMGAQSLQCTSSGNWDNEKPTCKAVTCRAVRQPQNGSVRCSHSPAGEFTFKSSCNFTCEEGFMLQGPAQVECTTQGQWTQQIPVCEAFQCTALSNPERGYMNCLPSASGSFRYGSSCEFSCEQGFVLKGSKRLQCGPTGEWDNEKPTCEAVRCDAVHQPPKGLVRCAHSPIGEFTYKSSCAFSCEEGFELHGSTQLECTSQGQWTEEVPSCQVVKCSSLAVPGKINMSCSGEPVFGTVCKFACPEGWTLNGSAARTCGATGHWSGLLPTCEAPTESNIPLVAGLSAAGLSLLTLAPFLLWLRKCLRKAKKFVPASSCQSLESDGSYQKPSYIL
Chain of Nuclear receptor subfamily 1 group I member 2 (Homo sapiens) (O75469 whole entry, looked up, the tested form may be a part): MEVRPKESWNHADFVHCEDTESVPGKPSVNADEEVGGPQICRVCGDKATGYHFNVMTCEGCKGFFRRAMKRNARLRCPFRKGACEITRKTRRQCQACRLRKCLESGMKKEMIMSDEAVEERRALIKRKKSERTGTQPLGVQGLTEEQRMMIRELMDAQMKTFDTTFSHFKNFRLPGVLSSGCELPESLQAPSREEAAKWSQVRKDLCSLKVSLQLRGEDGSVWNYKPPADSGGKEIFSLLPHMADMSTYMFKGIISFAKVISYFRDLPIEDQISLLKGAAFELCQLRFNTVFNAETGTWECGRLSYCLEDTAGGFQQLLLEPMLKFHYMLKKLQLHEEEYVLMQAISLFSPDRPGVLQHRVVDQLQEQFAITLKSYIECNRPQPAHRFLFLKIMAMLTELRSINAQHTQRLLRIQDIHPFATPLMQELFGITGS
Chain of human Thyroid Receptor alpha (THRa1), THRA (gene 7067) (P10827 whole entry, looked up, the tested form may be a part): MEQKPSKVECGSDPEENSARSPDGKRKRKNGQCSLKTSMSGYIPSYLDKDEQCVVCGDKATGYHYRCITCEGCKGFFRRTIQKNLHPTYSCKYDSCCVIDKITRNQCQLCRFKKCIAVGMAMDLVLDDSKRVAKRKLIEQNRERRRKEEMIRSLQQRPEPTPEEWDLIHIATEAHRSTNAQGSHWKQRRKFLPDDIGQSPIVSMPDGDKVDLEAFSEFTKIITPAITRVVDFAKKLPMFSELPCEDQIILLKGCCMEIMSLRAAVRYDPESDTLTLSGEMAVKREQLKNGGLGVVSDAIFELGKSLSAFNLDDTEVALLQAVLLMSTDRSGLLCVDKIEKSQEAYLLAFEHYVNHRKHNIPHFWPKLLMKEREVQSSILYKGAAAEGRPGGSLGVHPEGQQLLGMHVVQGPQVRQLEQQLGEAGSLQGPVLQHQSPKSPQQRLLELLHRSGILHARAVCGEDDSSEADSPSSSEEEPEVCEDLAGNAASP
Chain of human RAR-related Orphan Receptor gamma (RORg), RORC (gene 6097) (P51449 whole entry, looked up, the tested form may be a part): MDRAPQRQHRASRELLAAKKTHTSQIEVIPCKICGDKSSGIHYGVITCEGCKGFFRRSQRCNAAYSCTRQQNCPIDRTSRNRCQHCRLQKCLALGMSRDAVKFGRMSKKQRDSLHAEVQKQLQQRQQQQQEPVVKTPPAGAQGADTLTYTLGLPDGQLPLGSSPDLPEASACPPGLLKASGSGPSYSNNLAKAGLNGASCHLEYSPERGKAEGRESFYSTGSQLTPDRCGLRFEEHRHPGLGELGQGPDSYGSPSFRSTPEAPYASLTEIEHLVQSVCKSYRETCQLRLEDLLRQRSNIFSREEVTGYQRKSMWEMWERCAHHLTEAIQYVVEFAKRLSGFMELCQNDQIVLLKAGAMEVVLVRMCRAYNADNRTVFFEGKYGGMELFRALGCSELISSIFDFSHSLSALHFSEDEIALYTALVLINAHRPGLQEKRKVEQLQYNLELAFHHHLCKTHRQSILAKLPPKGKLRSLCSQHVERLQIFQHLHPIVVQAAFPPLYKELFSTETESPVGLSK
Chain of Retinoic acid receptor alpha (Homo sapiens) (P10276 whole entry, looked up, the tested form may be a part): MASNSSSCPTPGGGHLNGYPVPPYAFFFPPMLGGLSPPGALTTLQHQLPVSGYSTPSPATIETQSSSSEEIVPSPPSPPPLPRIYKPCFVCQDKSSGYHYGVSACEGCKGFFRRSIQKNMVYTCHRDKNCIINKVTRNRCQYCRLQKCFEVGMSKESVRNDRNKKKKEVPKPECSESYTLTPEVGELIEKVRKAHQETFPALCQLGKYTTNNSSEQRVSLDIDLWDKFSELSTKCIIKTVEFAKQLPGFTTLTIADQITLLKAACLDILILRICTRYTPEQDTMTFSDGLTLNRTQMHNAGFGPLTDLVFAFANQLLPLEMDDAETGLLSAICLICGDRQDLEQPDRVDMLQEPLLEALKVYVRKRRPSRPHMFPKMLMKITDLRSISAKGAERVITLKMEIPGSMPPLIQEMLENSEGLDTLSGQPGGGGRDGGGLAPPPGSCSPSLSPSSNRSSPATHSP
Chain of human Retinoic Acid Receptor beta (RARb), RARB (gene 5915) (P10826 whole entry, looked up, the tested form may be a part): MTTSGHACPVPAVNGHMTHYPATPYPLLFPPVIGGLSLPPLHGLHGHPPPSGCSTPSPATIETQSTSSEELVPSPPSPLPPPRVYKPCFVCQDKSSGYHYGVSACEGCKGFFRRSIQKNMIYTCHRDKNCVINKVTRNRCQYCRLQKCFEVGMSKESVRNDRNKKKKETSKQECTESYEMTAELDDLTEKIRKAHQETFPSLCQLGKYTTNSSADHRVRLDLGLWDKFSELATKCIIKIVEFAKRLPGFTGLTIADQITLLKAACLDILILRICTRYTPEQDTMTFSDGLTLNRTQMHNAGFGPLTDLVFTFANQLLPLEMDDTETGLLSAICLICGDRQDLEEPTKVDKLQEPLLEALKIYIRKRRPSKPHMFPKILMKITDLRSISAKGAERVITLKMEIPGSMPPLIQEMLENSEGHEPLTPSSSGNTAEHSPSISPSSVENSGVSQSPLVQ
Chain of human Retinoic Acid Receptor gamma (RARg), RARG (gene 5916) (P13631 whole entry, looked up, the tested form may be a part): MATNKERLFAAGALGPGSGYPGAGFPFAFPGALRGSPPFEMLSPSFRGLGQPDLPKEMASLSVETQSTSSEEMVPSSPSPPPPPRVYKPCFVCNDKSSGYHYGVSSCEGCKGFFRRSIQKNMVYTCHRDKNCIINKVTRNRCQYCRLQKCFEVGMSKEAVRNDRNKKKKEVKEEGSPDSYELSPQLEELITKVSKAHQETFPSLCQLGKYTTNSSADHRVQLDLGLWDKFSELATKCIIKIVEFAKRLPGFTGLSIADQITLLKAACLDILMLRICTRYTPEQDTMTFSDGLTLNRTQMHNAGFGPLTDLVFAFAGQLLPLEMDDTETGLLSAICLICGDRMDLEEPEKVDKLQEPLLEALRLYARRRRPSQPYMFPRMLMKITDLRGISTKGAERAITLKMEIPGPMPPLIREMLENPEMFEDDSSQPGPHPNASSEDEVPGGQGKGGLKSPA

CCNc1nc(Cl)nc(NC(C)(C)C)n1
active: [8] 4.35 µM | [12] 49.1 µM
inactive: [1] | [2] | [3] | [4] | [5] | [6] | [7] | [9] | [10] | [11] | [13] | [14] | [15] | [16] | [17]

O=P(OCC(Br)CBr)(OCC(Br)CBr)OCC(Br)CBr (configuration not stated)
inactive: [2] | [3] | [11] | [13]
active: [1] 17.4 µM | [6] 11.9 µM | [7] 2.68 µM | [8] 0.224 µM | [14] 17.4 µM | [15] 29.3 µM | [16] 17.4 µM | [17] 3.45 µM

[N-]=[N+]=[N-]
inactive: [1] | [2] | [18] | [3] | [6] | [10] | [13] | [14] | [15] | [16] | [17]

CCOc1ccc(C(C)(C)COCc2cccc(Oc3ccccc3)c2)cc1
active: [6] 0.697 µM | [8] 4.88 µM
inactive: [1] | [2] | [3] | [7] | [11] | [12] | [13] | [14] | [15] | [16] | [17]

Cc1c([N+](=O)[O-])cc2c(c1[N+](=O)[O-])C(C)(C)CC2(C)C
inactive: [1] | [19] | [3] | [4] | [5] | [7] | [13] | [14] | [15] | [16] | [17]
active: [2] 2.15 µM | [6] 2.4 µM | [8] 0.862 µM | [9] 2.08 µM | [11] 8.24 µM | [12] 1.37 µM

O=P(Oc1ccccc1)(Oc1ccccc1)Oc1ccccc1
inactive: [3] | [11] | [13] | [14] | [15]
active: [1] 27.6 µM | [2] 33.8 µM | [6] 24.9 µM | [7] 5.5 µM | [8] 0.693 µM | [16] 33.5 µM | [17] 13.6 µM
